# Measured values as given in PubChem BioAssay (NCATS).
# Inconclusive results are not listed. Unmarked numbers belong to inactive results. Calls follow the shape of the dose curve; as a rule, active = well fitted inhibition curve with a large enough effect; inconclusive = small, poorly fitted or top-dose-only effect; inactive = flat fitted curve, though single readings scatter.
# System: Zika virus NS2B-NS3 protease
# Test: Primary screen GU AMC qHTS for Zika virus inhibitors (AID 1347154);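 also: 0% = no-inhibitor control and -100% = no-enzyme control; nearly all actives have a fitted effect of over 70% in size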
# Settings: Zika NS2B-NS3 unlinked protease, AMC fluorogenic substrate; series mostly up to 54.1 µM; activity change, negative = inhibition: at the top concentration
# Summary of the method: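 Fluorogenic AMC-substrate cleavage by noncovalent NS2B-NS3 protease complex (25 nM, pH 8.0 Tris buffer with Tween 20) followed for 15 minutes at room temperature (~20% conversion). Percent inhibition from ex340/em450 signal change, fitted by 4-parameter Hill equation.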
row,SMILES,"activity change, negative = inhibition"
1,O=P(O)(O)OCC(O)CO (centres undefined),-2.05%
2,CN(C)CCOC(c1ccccc1)c1ccc(Br)cc1 (centres undefined),5.27%
3,CCC(CN)=C(c1ccccc1)c1ccccc1,-4.2%
4,CCCCCOc1ccccc1/C(=C\SC)n1ccnc1,-8.08%
5,CC(=O)c1cc2ccccc2s1,1.39%
6,O=C(O)/C=C(\CC(=O)O)C(=O)O,-0.852%
7,O=C(O)c1[nH]n(-c2ccc(S(=O)(=O)O)cc2)c(=O)c1N=Nc1ccc(S(=O)(=O)O)cc1,-15.5%
8,CC1(C)S[C@@H]2[C@H](NC(=O)C(c3ccccc3)S(=O)(=O)O)C(=O)N2[C@H]1C(=O)O (some centres undefined),3.61%
9,Brc1ccccc1-c1ccccc1,-1.5% [at 104 µM]
10,CCO[C@H](Cc1ccc(OCCc2ccc(OS(C)(=O)=O)cc2)cc1)C(=O)O,3.17%
11,O=C(CCOCCOCCOCCOCCC(=O)Nc1c(I)cc(I)c(C(=O)O)c1I)Nc1c(I)cc(I)c(C(=O)O)c1I,-6.27%
12,CCC1(c2cnc[nH]2)Cc2ccccc2C1,-16.4%
13,O=C(CO)[C@@H](O)[C@H](O)[C@@H](O)CO,-1.46%
14,COc1cc2nc(Cl)nc(N)c2cc1OC,11.2%
15,CCCC(=O)O[C@]1(C(=O)CCl)[C@@H](C)C[C@H]2[C@@H]3CCC4=CC(=O)C=C[C@]4(C)[C@@]3(F)C(=O)C[C@@]21C,-4.83%
16,O=C1CC(c2ccc(Cl)cc2)CC(=O)N1,7.65%
17,Cc1c(F)cc2c(=O)c(C(=O)O)cn3c2c1CCC3C (centres undefined),-5.05%
18,Cc1cccc(N(C)C(=S)Oc2ccc3c(c2)C2CCC3C2)c1 (centres undefined),-4.47%
19,CCCC(=O)O[C@]1(C(=O)CC)CC[C@H]2[C@@H]3CCC4=CC(=O)CC[C@]4(C)[C@H]3[C@@H](O)C[C@@]21C,-5.29%
20,Cc1coc2ccccc2c1=O,-1.28%

row,SMILES,"activity change, negative = inhibition"
1,CC[C@@H]([C@H](C)O)n1ncn(-c2ccc(N3CCN(c4ccc(OC[C@@H]5CO[C@@](Cn6cncn6)(c6ccc(F)cc6F)C5)cc4)CC3)cc2)c1=O,0.377%
2,C/C=C(/C(=C/C)c1ccc(OC(C)=O)cc1)c1ccc(OC(C)=O)cc1,-4.78%
3,CCOC(=O)O[C@]1(C(=O)OCCl)CC[C@H]2[C@@H]3CCC4=CC(=O)C=C[C@]4(C)[C@H]3[C@@H](O)C[C@@]21C,1.59%
4,COc1ccccc1OCC1CNC(=O)O1 (centres undefined),-1.97%
5,Nc1ccc([N+](=O)[O-])c(C(F)(F)F)c1,4.46%
6,CCCCC(=O)OCC(=O)[C@H]1[C@H](C)C[C@H]2[C@@H]3C[C@H](F)C4=CC(=O)C=C[C@]4(C)[C@@]3(F)[C@@H](O)C[C@@]21C,-16.8%
7,O=C(Nc1ccc(Cl)cc1)Nc1ccc(Cl)c(Cl)c1,0.406%
8,O=C1CC2(CCCC2)CC(=O)N1,3.43%
9,CCCCN(CCCC)C(C(N)=O)c1ccc(OC)cc1 (centres undefined),-0.516%
10,CCCOc1ccc2c(c1)CC[C@@H]1[C@@H]2CC[C@]2(C)C(OC)CC[C@@H]12 (some centres undefined),2.79%
11,CCCc1ncc(C(=O)O)s1,-3.21%
12,CN1CC[C@H](c2c(O)cc(O)c3c(=O)cc(-c4ccccc4Cl)oc23)[C@H](O)C1,1.99%
13,CN(C)CCOC1=Cc2ccccc2Sc2ccc(Cl)cc21,-5.08%
14,O=C1c2ccccc2CCc2ccccc21,-1.93%
15,c1ccc2occc2c1,3.1% [at 104 µM]
16,CC(CC1c2ccccc2CCc2ccccc21)CN(C)C (centres undefined),-6.48%
17,Cc1ccc(-c2ccccc2C#N)cc1,-4.98%
18,COc1cc(S(N)(=O)=O)cc(C(=O)O)c1OC,5.1%
19,O=C(O)c1cn(C2CC2)c2cc(Cl)c(F)cc2c1=O,0.101%
